Compound activity as filed in PubChem BioAssay.
Compounds with a hit are over-represented: about 6.7% of the library has one in this group of screens.
C diff HTS – C. difficile growth inhibition. growth activity, negative = inhibition, % at 16 µg/mL (by protocol). Clostridium difficile clinical isolate growth, OD600, 24 h; stronger effect = lower value. actives 0.25% (n = 86,000);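 active means mean growth activity at or below -80% and every replicate also at or below -80%; inconclusive means mean at or below -80% but some replicate above -80%; inactive means mean growth activity above -80%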;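 further: 0% = DMSO wells and -100% = levofloxacin 16 µg/mL wells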
T cruzi growth-1 – blocks T. cruzi growth in NIH3T3 culture; T. cruzi beta-gal in NIH3T3, GalScreen luminescence, 90 h; inhibition, % at 8.34 µM; actives 5.9% (n = 77,000);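 active means mean inhibition above about 93%, with at least 55% of replicates each passing it, limit read from the data, passing the limit was not always enough; inconclusive means only one of those two conditions holds; inactive means neither condition holds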
Pf Dd2 growth – blocks growth of Plasmodium falciparum Dd2 parasites; P. falciparum Dd2 growth, SYBR Green, 72 h; stronger effect = lower value; activity change, % at 10 µM; actives 2.3% (n = 94,000); in the data active means activity change below about -80%; inconclusive means no clear call, values can overlap the other calls
T cruzi growth-2 – blocks T. cruzi growth in NIH3T3 host cells; shares compounds with T cruzi growth-1; T. cruzi beta-gal in NIH3T3, GalScreen luminescence, 90 h; inhibition, % at 8.35 µM; actives 72% (n = 5,600); AID 651739;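 active means mean replicate inhibition above about 95% and at least 55% of replicates individually reaching it, limit read from the data; inconclusive means only one of the two criteria is met; inactive means neither criterion is met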
T cruzi growth-3 – blocks T. cruzi growth in NIH3T3 host cells. inhibition, % at 2.09 µM. actives 21% (n = 5,600). AID 651740. T. cruzi beta-gal in NIH3T3, GalScreen luminescence, 90 h. shares compounds with T cruzi growth-1;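 active means mean inhibition above about 95%, with at least 55% of replicates also reaching it, limit read from the data; inconclusive means meets just one of the two conditions; inactive means meets neither condition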;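 further: plate controls were neutral control median for no effect and positive control median for full effect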
3T3 cytotox – NIH/3T3 (mouse) viability loss; AID 651742; actives 14% (n = 5,600); shares compounds with T cruzi growth-1; cytotoxicity (signal decrease), % at 8.35 µM; NIH/3T3 viability, CellTiter-Glo ATP luminescence, 90 h;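 active means mean signal decrease across replicates above about 35% based on untreated-well scatter, with enough replicates individually passing, limit read from the data; inconclusive means no rule stated though some were filed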;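 further: 0% = median of neutral control wells and 100% = median of positive control wells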
3T3 cytotox 2 – cytotoxicity in mouse NIH/3T3 fibroblasts | shares compounds with T cruzi growth-1 | NIH/3T3 viability, CellTiter-Glo ATP luminescence, 90 h | inhibition, % at 24.9 µM | actives 56% (n = 5,600) | AID 651744;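 active means mean loss of cell viability signal at or above a set limit, and enough replicates individually reaching it; inconclusive means meets only the mean limit or only the replicate share; inactive means meets neither condition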;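 further: 0% = median of neutral control wells and 100% = median of positive control wells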
An asterisk follows results filed as active; ? = inconclusive; . = no result shown; ! = not active in a repeat.

SMILES	C diff HTS	T cruzi growth-1	Pf Dd2 growth	T cruzi growth-2	T cruzi growth-3	3T3 cytotox	3T3 cytotox 2
COc1ccc(-c2ccc([C@@H]3[C@@H](C#N)N(C(=O)C4CCOCC4)[C@H]3CO)cc2)cc1	4	57	0	.	.	.	.
COc1ccc(S(=O)(=O)N(C)C[C@@H]2Oc3cc(C4=CCCC4)ccc3S(=O)(=O)N([C@@H](C)CO)C[C@H]2C)cc1	9	42	-46	.	.	.	.
C[C@H](CO)N1C[C@H](C)[C@@H](CN(C)S(=O)(=O)c2ccc(C(F)(F)F)cc2)OCc2ccccc2-c2ccccc2C1=O	7	102*	-74	102*	79	28	54*
CC(C)(O)C#Cc1ccc([C@H]2[C@H]3CN(C(=O)c4cccc(F)c4)CCCCN3[C@H]2CO)cc1	11	79	24	.	.	.	.
O=C(c1ccc(F)cc1)N1CC[C@@H]2[C@@H](CO)Nc3ccc(C#Cc4ccccc4F)cc3[C@@H]21	-22	52	-12	.	.	.	.
O=C(Nc1cc(F)ccc1F)N1CCCCN2[C@H](C1)[C@@H](c1ccc(-c3ccccc3)cc1)[C@@H]2CO	34	99*	-21	101*	102*	62*	106*
C[C@H]1CCCCO[C@H](CN(C)C(=O)Nc2ccc(C(F)(F)F)cc2)[C@@H](C)CN([C@@H](C)CO)C(=O)c2cc(NC(=O)Nc3ccc(C(F)(F)F)cc3)ccc2O1	2	118*	-78	109*	107*	5	13
C[C@H](CO)N1C[C@H](C)[C@@H](CN(C)Cc2ccc(C(=O)O)cc2)Oc2ccc(NS(=O)(=O)c3ccc(Cl)cc3)cc2CC1=O	6	34	-1	.	.	.	.
C[C@@H]1CN([C@H](C)CO)C(=O)c2cc(NC(=O)Nc3ccc(F)cc3)ccc2O[C@@H](C)CCCCO[C@@H]1CN(C)S(=O)(=O)c1ccc(F)cc1	-9	67	-80	.	.	.	.
C[C@H]1CN([C@@H](C)CO)C(=O)c2cccc(NC(=O)c3ccc(-c4nccs4)cc3)c2O[C@@H]1CN(C)Cc1ccc2c(c1)OCO2	3	10	-34	.	.	.	.
Cc1cccc(S(=O)(=O)N2CCCCN3[C@H](CO)[C@@H](c4ccc(-c5ccccc5)cc4)[C@@H]3C2)c1	-6	105*	-57	99*	64	26	11
CCC(=O)N[C@@H]1CC[C@H](CC(=O)NCC2CC2)O[C@H]1CO	7	.	-9	.	.	.	.
C[C@H]1CN([C@@H](C)CO)C(=O)c2cc(NC(=O)C3CCCCC3)ccc2O[C@H]1CN(C)Cc1ccc(-c2ccccc2)cc1	.	47	-15	.	.	.	.
COCCNC(=O)C[C@@H]1CC[C@@H](NC(=O)NC2CCCC2)[C@@H](CO)O1	-2	.	-3	.	.	.	.
COCC(=O)N1[C@@H](CO)[C@@H](c2ccccc2)C12CN(Cc1ccccc1)C2	3	.	-11	.	.	.	.
Cc1cccc(S(=O)(=O)N2CCCCN3[C@@H](CO)[C@H](c4ccc(C#C[C@H](C)O)cc4)[C@@H]3C2)c1	9	45	-15	.	.	.	.
O=C(N[C@@H]1CC[C@@H](CCNS(=O)(=O)Cc2ccccc2)O[C@@H]1CO)c1cnccn1	.	-85	-32	.	.	.	.
COc1ccc2c3c(n(C)c2c1)[C@@H](CO)N(C(=O)C1CCCCC1)CC31CCN(C(=O)Nc2cccc(F)c2)CC1	.	.	30	.	.	.	.
O=S(=O)(c1ccccc1F)N1CC[C@@H]2[C@@H](CO)Nc3ccc(-c4cccc(F)c4)cc3[C@@H]21	-2	29	13	.	.	.	.
C[C@H](CO)N1C[C@H](C)[C@@H](CN(C)S(=O)(=O)c2ccc(F)cc2)Oc2cc(C3=CCCCC3)ccc2S1(=O)=O	13	114*	-69	102*	99*	38*	64*
O=C(C[C@@H]1CC[C@H]2[C@@H](COC[C@@H](O)CN2Cc2cc(F)ccc2F)O1)N[C@@H]1CCN(Cc2ccccc2)C1	4	95	-59	.	.	.	.
C[C@@H]1CN([C@H](C)CO)S(=O)(=O)c2ccc(-c3ccccc3)cc2O[C@H]1CN(C)Cc1cccc(F)c1	40	118*	-55	101*	104*	117*	103*
CC(C)NC(=O)Nc1ccc2c(c1)C(=O)N([C@H](C)CO)C[C@H](C)[C@@H](CN(C)S(=O)(=O)c1cccs1)OCCCC[C@@H](C)O2	-10	.	.	.	.	.	.
O=C(CN1CCOCC1)N1CCCCN2[C@H](C1)[C@H](c1ccc(-c3ccccc3)cc1)[C@@H]2CO	-6	-6	15	.	.	.	.
CN1CCN(C(=O)C[C@@H]2CC[C@H]3[C@@H](COC[C@H](O)CN3CC3CCCC3)O2)CC1	-3	.	18	.	.	.	.
SMILES	C diff HTS	T cruzi growth-1	Pf Dd2 growth	T cruzi growth-2	T cruzi growth-3	3T3 cytotox	3T3 cytotox 2
O=C(C[C@@H]1C=C[C@H](NC(=O)Nc2cc(F)ccc2F)[C@H](CO)O1)Nc1ccc(-c2ccccc2)cc1	-2	.	.	.	.	.	.
C[C@@H]1CN([C@@H](C)CO)S(=O)(=O)c2ccc(C3=CCCC3)cc2O[C@H]1CN(C)C(=O)Cc1ccncc1	-1	98*	-66	80	15	-7	23
NCC[C@H]1CC[C@H](NC(=O)c2ccccc2F)[C@H](CO)O1	2	7	0	.	.	.	.
O=C(Nc1ccccc1F)N[C@@H]1CC[C@H](CCNS(=O)(=O)c2ccc(F)cc2)O[C@H]1CO	-3	.	.	.	.	.	.
C[C@@H]1CCCCO[C@@H](CN(C)Cc2ccncc2)[C@@H](C)CN([C@H](C)CO)C(=O)c2cc(NC(=O)C3CCCCC3)ccc2O1	3	26	.	.	.	.	.
C[C@@H]1CCCCO[C@@H](CN(C)S(=O)(=O)c2ccccc2)[C@@H](C)CN([C@H](C)CO)C(=O)c2cc(NC(=O)Nc3cccc4ccccc34)ccc2O1	2	26	1	.	.	.	.
O=C(C[C@H]1C[C@@H]2c3cc(NC(=O)C4CCOCC4)ccc3O[C@@H]2[C@H](CO)O1)NCCN1CCCCC1	-8	171*	0	75	10	13	-1
O=C(C[C@H]1C[C@@H]2c3cc(NC(=O)C4CCOCC4)ccc3O[C@@H]2[C@H](CO)O1)NCc1ccc(Cl)cc1	1	18	12	.	.	.	.
O=C(C[C@@H]1C[C@@H]2c3cc(NC(=O)CC4CC4)ccc3O[C@@H]2[C@H](CO)O1)NCCN1CCCCC1	0	-123	0	.	.	.	.
C[C@H]1CN([C@@H](C)CO)S(=O)(=O)c2ccc(C#CC3CC3)cc2O[C@H]1CN(C)C(=O)Nc1cc(F)ccc1F	.	121*	-71	108*	83	17	12
